TWEAK-Fn14 inh – TWEAK-Fn14 signaling inhibition; TWEAK-stimulated Fn14 reporter cells, luciferase luminescence, 8 h; inhibition, % at 10 µM; 360,000 compounds, 2% hits; AID 1159606; in the data active = inhibition above about 50%
LGR2 antag – Drosophila LGR2 receptor signaling inhibition. 380,000 compounds, 0.35% hits. inhibition, % at 9.99 µM. HEK293 LGR2, CRE-luciferase, bursicon-stimulated, 4 h;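 active = drop in luminescence signal, shown as inhibition above about 50% in the replicate tests, limit read from the data, passing the limit was not always enough; inconclusive = probably only some replicates passing the limit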;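 also: agonist challenge used bursicon conditioned medium at about half maximal strength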
HSP90 refold inh – HSP90 refolding inhibition in rabbit reticulocyte lysate; luciferase refolding luminescence, 3 h; inhibition, % at 5.6 µM; 290,000 compounds, 0.91% hits;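 active = inhibition above the screen-wide mean plus 3 SD, computed separately per campaign, cut at about 16% in these data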;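 also: 0% = DMSO wells and 100% = 60 µM geldanamycin wells; inhibitors lower the luminescence because luciferase stays unfolded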
TROY signal inh – blocks TROY-dependent signaling in reporter cells. Q293 LMP1-TROYcd NF-kB luciferase reporter, 4 h. inhibition, % at 10 µM. 360,000 compounds, 0.98% hits. AID 1347056;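 active = compounds whose plate-normalised and pattern-corrected inhibition of the luciferase reporter signal at the single screening dose is 50% or more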
HSP90 confirm – HSP90 inhibition, confirmation assay. 2,300 compounds, 64% hits. rabbit reticulocyte lysate, luciferase refolding luminescence, 3 h. AID 1846. inhibition, % at 5.9 µM. shares compounds with HSP90 refold inh; in the data active = inhibition above about 18%;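 also: 0% = vehicle wells and 100% = reference inhibitor wells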
luciferase ctr – counter-screen for HSP90 inhibitors: inhibitors of firefly luciferase; shares compounds with HSP90 refold inh; purified native firefly luciferase, luminescence; inhibition, % at 5.9 µM; 2,300 compounds, 48% hits; AID 1847;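 active = inhibition above the mean inhibition of all tested sample wells plus 3 SD, cut at about 10% in these data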;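 also: 0% = DMSO with luciferase and 100% = wells lacking luciferase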
Target sequence (P08659 whole entry, looked up): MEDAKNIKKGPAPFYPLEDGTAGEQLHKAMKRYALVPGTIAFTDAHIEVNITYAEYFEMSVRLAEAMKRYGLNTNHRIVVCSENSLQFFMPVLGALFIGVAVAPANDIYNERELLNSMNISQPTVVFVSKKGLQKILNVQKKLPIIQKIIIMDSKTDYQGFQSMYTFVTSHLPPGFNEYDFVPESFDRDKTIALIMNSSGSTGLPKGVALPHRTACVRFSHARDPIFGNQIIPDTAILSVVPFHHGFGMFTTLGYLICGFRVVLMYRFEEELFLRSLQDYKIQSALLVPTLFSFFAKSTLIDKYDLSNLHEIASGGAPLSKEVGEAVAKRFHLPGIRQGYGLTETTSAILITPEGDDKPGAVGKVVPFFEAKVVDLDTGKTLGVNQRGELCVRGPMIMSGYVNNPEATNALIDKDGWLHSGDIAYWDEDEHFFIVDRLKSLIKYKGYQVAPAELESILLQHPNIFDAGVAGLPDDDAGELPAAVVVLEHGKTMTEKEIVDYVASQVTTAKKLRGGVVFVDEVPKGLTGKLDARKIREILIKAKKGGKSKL
The depositor's hits bear a star; ? = inconclusive; / = no result given. Compounds with a hit are over-represented: about 2.2% of the library has one in this group of screens.

SMILES	TWEAK-Fn14 inh	LGR2 antag	HSP90 refold inh	TROY signal inh	HSP90 confirm	luciferase ctr
Cc1c(/C(O)=C2\C(=O)C(=O)N(CCN(C)C)C2c2ccccc2)cnn1-c1ccccc1 (stereo not given)	57.4*	/	26.9*	43.9	12.0	-7.8
COCCCNc1ccn2nc(-c3cccc(Cl)c3)cc2n1	34.0	-70.7	/	2.7	/	/
Fc1ccc(-c2cn3cc(C(F)(F)F)cc(Cl)c3n2)cc1	3.6	/	-0.4	-62.4	/	/
Cc1cccc(S(=O)(=O)Nc2ccc3c(c2)OCCO3)c1	18.0	14.7	-2.2	-3.5	/	/
c1ccc(-c2nnc(-c3ccccn3)s2)nc1	80.9*	60.4*	35.0*	27.8	64.2*	44.3*
O=C(N[C@H]1CC[C@@H](CCn2cc(Cc3ccccc3)nn2)O[C@@H]1CO)c1cnccn1	/	1.9	/	/	/	/
CCCNC(=O)[C@H]1[C@H](CO)[C@H]2Cn3c(ccc(-c4ccccc4OC)c3=O)[C@H]2N1CC	/	-2.1	/	/	/	/
Cc1ccc(CONC(=O)c2ccc(Cl)cc2)cc1	-13.2	-67.2	/	-56.2	/	/
Oc1sc(C=Nc2ccccc2)c2ccccc12	-47.4	/	3.2	-3.8	/	/
Cc1cnc(NC(=O)COc2ccccc2Cl)s1	96.0*	91.2*	58.2*	59.2*	79.1*	77.5*
CCOC(=O)c1ccc2ncc(C(=O)OCC)c(NCCN3CCOCC3)c2c1	-25.6	1.1	0.1	-3.5	/	/
CN(CC(=O)Nc1ccc(F)cc1)C(=O)C1Cc2ccccc2CN1S(C)(=O)=O (stereo not given)	-10.5	13.5	/	-9.2	/	/
Nc1ccc(-c2nc3ccc(N)cc3s2)cc1	74.0*	53.2*	54.0*	27.9	69.2*	60.6*
O=[N+]([O-])c1ccc(-c2ccc(C=Nc3cccc4ccccc34)o2)cc1	61.9*	/	18.4*	62.8*	0.4	-7.6
O=C(O)C[C@H]1CC[C@H](NC(=O)c2ccncc2)[C@@H](CO)O1	/	-5.3	/	/	/	/
O=C(Nc1ccc(NC(=O)C2CC2)cn1)c1ccccc1Cl	-41.1	/	4.2	-38.2	/	/
O=C(COC(=O)c1ccco1)c1ccc(F)cc1	1.5	-52.6	1.7	-45.2	/	/
O=C(NC1CCCCC1)N1CC(=O)N2[C@H](CO)[C@@H](c3ccc(/C=C/c4ccccc4)cc3)[C@@H]2C1	/	11.7	/	/	/	/
C[C@@H]1CCCCO[C@H](CN(C)C(=O)C2CCCCC2)[C@H](C)CN([C@@H](C)CO)C(=O)c2cc(NS(=O)(=O)c3cccs3)ccc2O1	/	3.8	/	/	/	/
COc1ccc(CNC(=O)C[C@H]2C=C[C@@H](NC(=O)c3ccc4c(c3)OCO4)[C@@H](CO)O2)cc1	/	-3.4	/	/	/	/
COc1ccc2c3c(n(C)c2c1)[C@@H](CO)N(C(=O)c1ccncc1)CC31CN(CC2CC2)C1	/	-1.5	/	/	/	/
C[C@@H]1CCCCO[C@H](CN(C)C(=O)CCCN(C)C)[C@H](C)CN([C@@H](C)CO)C(=O)c2cc(NC(=O)C3CCCCC3)ccc2O1	/	5.8	/	/	/	/
Oc1c(C=NCc2ccncc2)sc2ccccc12	/	/	21.0*	/	-1.9	-22.7
CN(C)C(=O)C[C@H]1C[C@@H]2c3cc(NC(=O)C4CCC4)ccc3O[C@@H]2[C@H](CO)O1	/	-5.0	/	/	/	/
CC(C)(C)c1ccc(Cn2c(=O)cnc3ccccc32)cc1	92.1*	59.9*	22.2*	81.3*	53.4*	34.3*
SMILES	TWEAK-Fn14 inh	LGR2 antag	HSP90 refold inh	TROY signal inh	HSP90 confirm	luciferase ctr
C[C@@H]1CCCCO[C@@H](CN(C)C)[C@H](C)CN([C@@H](C)CO)C(=O)c2cc(N(C)C)ccc2O1	/	-8.1	/	/	/	/
Nc1ccn([C@@H]2O[C@H](CO)[C@@H](O)[C@@H]2O)c(=O)n1	-24.7	2.8	-1.9	3.4	/	/
Cc1ccc(NC(=O)CCNC(=O)Cn2ccc3ccccc3c2=O)cc1F	-6.8	-16.3	44.0*	-20.6	25.5*	22.7*
CC(=O)c1ccc(NC(=O)Cn2cnc(S(=O)(=O)N3CCCC3)c2)cc1	9.7	/	26.4*	-17.1	-0.1	-3.9
O=C(Nc1ccc(NC(=O)C2CC2)cn1)c1ccccc1	54.0*	19.6	17.0*	35.5	39.3*	21.4*
COc1cccc(CN(C)C(=O)c2cc(COc3c(F)cccc3F)on2)c1	24.8	-38.0	4.3	-41.3	/	/
CC(C)c1ccc(NC(=S)Nc2cccc3ccccc23)cc1	53.4*	16.4	21.2*	70.5*	19.3*	-20.6
COc1ccc(CNC(=O)COC(=O)c2ccco2)cc1	9.9	5.6	51.0*	18.8	-6.7	-9.0
Oc1c(C=Nc2ccccc2)sc2ccccc12	67.5*	?	38.5*	36.6	84.0*	80.0*
O=C1c2cc(F)ccc2-n2c1nc1ccccc1c2=O	3.0	14.2	72.8*	7.8	68.1*	-5.5
Cc1nc2c(-c3ccc(F)cc3)cnn2c(N)c1-c1ccc(F)cc1	77.8*	-46.8	46.5*	73.6*	49.6*	48.8*
CC(C)C(=O)N(Cc1cc(=O)[nH]c2ccccc12)c1ccccc1	25.1	/	80.6*	6.2	-6.8	-7.5
C[C@@H]1CN([C@H](C)CO)C(=O)CCCn2cc(nn2)CO[C@@H]1CN(C)C(=O)Nc1ccc(N2CCCCC2)cc1	/	7.8	/	/	/	/
C[C@@H]1CN([C@@H](C)CO)C(=O)c2cccc(NC(=O)C3CCCCC3)c2O[C@H]1CN(C)CC1CCCCC1	/	-3.6	/	/	/	/
CN=Cc1sc2ccccc2c1O	-0.7	-61.0	34.0*	48.4	-0.5	-8.5
O=C(C[C@H]1CC[C@@H](NC(=O)Nc2ccc3c(c2)OCO3)[C@@H](CO)O1)NCCCN1CCOCC1	/	12.4	/	/	/	/
COc1ccc(S(=O)(=O)N2CC[C@H]3[C@H](CO)Nc4ccc(C#Cc5cccnc5)cc4[C@H]32)cc1	/	17.6	/	/	/	/
O=C(Cc1ccccc1)NNC(=O)Nc1cccc(Cl)c1	1.2	/	-3.4	2.1	/	/
CC(=O)N1CC[C@@H]2[C@H]1c1cc(-c3ccccc3)ccc1N(C)[C@@H]2CO	/	22.1	/	/	/	/
Cc1c(NC(=O)c2ccccc2N)cccc1C(=O)O	-13.4	/	20.0*	-64.6	12.9	-6.3
